# Assay outcomes deposited in PubChem BioAssay by National Center for Advancing Translational Sciences (NCATS).
# PI5P4Ka inh – PI5P4K alpha (human) kinase inhibition | P48426 | PI5P4Kalpha enzyme, ADP-Glo luminescence, 60 min; hits give low values | max response, % | hit rate 1.2% among 330,000 | AID 652105; active means max response of -50% or lower; inconclusive means between -30% and -50%; inactive means -30% or higher; further: value at the top dose of about 77 µM; on the % scale 0 is the no-effect control and ±100 the full control effect
# Target sequence (P48426 whole entry, looked up): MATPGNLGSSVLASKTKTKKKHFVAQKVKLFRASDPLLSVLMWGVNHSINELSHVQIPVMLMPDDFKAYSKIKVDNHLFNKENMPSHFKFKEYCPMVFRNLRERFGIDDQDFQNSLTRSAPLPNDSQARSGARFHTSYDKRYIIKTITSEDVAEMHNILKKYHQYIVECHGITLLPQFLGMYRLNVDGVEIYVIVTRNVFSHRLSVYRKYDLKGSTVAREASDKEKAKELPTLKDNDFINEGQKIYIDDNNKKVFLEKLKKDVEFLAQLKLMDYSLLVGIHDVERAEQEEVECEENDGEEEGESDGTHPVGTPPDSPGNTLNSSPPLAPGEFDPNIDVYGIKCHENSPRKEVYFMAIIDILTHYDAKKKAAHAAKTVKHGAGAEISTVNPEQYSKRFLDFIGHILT
#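 Human PI5P4Kalpha with substrate in 0.038 M HEPES pH 7.4, 0.28 mM EGTA, 0.1% CHAPS, 5% DMSO; reaction started with 5 microM ATP (final), 60 min at room temperature. ADP formed read by ADP-Glo luminescence.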
# WRN inhibitor – inhibitors of human WRN helicase. hit rate 0.46% among 360,000. WRN helicase unwinding, fluorescent forked duplex, kinetic. Potency, µM (titrated, usually from 114 µM), inactives show at the highest dose activity change, negative = inhibition, actives largely listed as inhibitors; further: potency means the concentration at half of the fitted maximal effect; on the % scale 0 is the no-effect control and ±100 the full control effect; nearly all actives have a fitted effect of over 55% in size
#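 Primary qHTS, 1536-well format. 20 nM WRN + compound, 15 min RT; start with 100 nM forked fluorophore/quencher duplex, 2 mM ATP (final); kinetic read ex 525/em 598 nm.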
# Pol iota inh – DNA polymerase iota (human) inhibition. AID 588590. Pol iota fluorescent replication assay, 10 min. Potency, µM (doses to about 115 µM), inactives show at the highest dose activity, negative = inhibition, most hits filed as inhibitors. hit rate 1% among 390,000. Q9UNA4; further: potency means the concentration at half of the fitted maximal effect
#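 Pol iota at 10 nM preincubated 15 min with compounds at room temperature; reaction started with fluorescent substrate, 50 nM final. Fluorescence read kinetically at 0 and 10 min; buffer-only wells as negative control.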
# POLK inh – blocks human DNA polymerase kappa activity; hit rate 0.53% among 400,000; Q9UBT6; Potency, µM (titrated, usually from 107 µM), without a hit: at the top dose activity, negative = inhibition, actives largely listed as inhibitors; purified Pol kappa, fluorescent DNA synthesis assay, 10 min; AID 588579; further: potency means the concentration at half of the fitted maximal effect; on the % scale 0 is the no-effect control and ±100 the full control effect
#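 Fluorescent qHTS in 1536-well format: enzyme (10 nM) and compound sat 15 min at room temperature before 50 nM substrate (final) was added. Signal taken at 0 and 10 min; no-enzyme buffer wells were negative controls.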
# POLB inh – blocks human DNA polymerase beta activity; P06746; Pol beta primer extension/strand displacement, fluorescence kinetic; Potency, µM (series often up to 114 µM), inactives show top-dose activity change, negative = inhibition, usual class: inhibitors; hit rate 1.3% among 340,000; AID 485314; further: potency means the concentration at half of the fitted maximal effect; on the % scale 0 is the no-effect control and ±100 the full control effect
#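 Homogeneous kinetic assay of primer extension and strand displacement by 10 nM Pol beta, preincubated 15 min at room temperature with compound before 50 nM substrate (final) was added. Read at 0 and 10 min; four-parameter Hill fit.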
# POLH inh – blocks human DNA polymerase eta activity; Q9Y253; recombinant Pol eta, fluorescent DNA replication assay; Potency, µM (doses to about 114 µM), without a hit: at the top dose activity change, negative = inhibition, actives largely listed as inhibitors; hit rate 1.2% among 390,000; AID 588591; further: potency means the concentration at half of the fitted maximal effect; on the % scale 0 is the no-effect control and ±100 the full control effect
#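 Fluorescent replication assay: 50 nM final substrate added after a 15 min room-temperature compound preincubation with 10 nM enzyme. Signal taken at 0 min and again at 10 min.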
# * hit, by the source's call; ? = inconclusive; / = no result shown; ! = a repeat was not active; [ ] = dose if it differs, or a comment. The list is not random: actives were taken first. Their share in the collection is about 2.8%. Unless noted, the call rests on the fitted dose curve; in most records, active means well fitted curve in the direction sought with a large enough effect; inconclusive means small, poorly fitted or top-dose-only effect, or another doubt; inactive means no such curve, though single readings can be large; an effect the other way counts as inactive or inconclusive.
SMILES,PI5P4Ka inh,WRN inhibitor,Pol iota inh,POLK inh,POLB inh,POLH inh
COc1ccc(CNC(=O)c2ccc3c(c2)N(C)C(=O)C2CCCCN32)cc1OC (stereo unspecified),/,/,15%,-5%[60.1 µM],-2%,2%
CC(C)=CC[C@@H](O)C1=CC(=O)c2c(O)ccc(O)c2C1=O,/,/,/,0.89µM*,/,/
COc1ccc2nc(/C(C#N)=C\c3ccc(Oc4ccc([N+](=O)[O-])cn4)cc3)[nH]c2c1,?,-21%,57%,-5%,-11%,?
Cc1[nH]n(C(N)=S)c(=O)c1N=Nc1cccc([N+](=O)[O-])c1C,-5,-4%,-5%,-4%,-9%,-10%
CN(C)S(=O)(=O)c1ccc(Cl)c(NC(=O)CNC2(C)CCS(=O)(=O)C2)c1 (stereo unspecified),-1,6%,10%,-5%,/,-9%
COc1ccccc1N1CCN(C(=O)c2ccc3nc(-c4ccco4)c(-c4ccco4)nc3c2)CC1,-16,-19%,?,-28%,28µM*,-17%
CCCCN(C(=O)CSc1nnc(Nc2ccc(C)c(C)c2)s1)c1c(N)n(Cc2ccccc2)c(=O)[nH]c1=O,-69*,-19%,-18%,-13%,-23%,-25%
CCOC(=O)c1c(C)nc(C)c(C(=O)OCC)c1-c1ccc(OC)cc1,/,4%,28%,-8%,0.16µM*!,-7%
Nc1ccc(Nc2nc3ccccc3[nH]2)cc1,-52*,8%,70%,-4%,13%,-17%
CCCCCCCCc1nnc(NC(=O)c2ccco2)s1,/,-23%[57.1 µM],-3%,-7%,35µM*,-12%
O=C(NC1CCCC1)c1ccc2c(c1)N(Cc1ccc(F)cc1)C(=O)c1ccccc1S2,/,/,-18%,-19%[60.1 µM],-29%,1%
CCOc1ccccc1N(CC(=O)N1CCCC1)S(C)(=O)=O,-1,1%,148%,5%,-7%,-7%
O=C(CSc1ccsc1[N+](=O)[O-])N1CCCCCC1,-14,-1%,?,-10%,?,-10%
Cc1ccc(-n2c(-c3ccc(Br)cc3)c[n+]3c2CCc2ccc4cccnc4c2-3)cc1,/,3%,-3%[58.9 µM],-1%,50µM*,-9%
CC(C)(C)c1ccc(S(=O)(=O)/N=C2\C=C(NS(=O)(=O)c3ccccc3)C(=O)c3ccccc32)cc1,?,?,?,-12%,?,79µM*
C/C=C(\C)C(=O)NCCN1C2=NC[C@@H](Cc3ccccc3)N2C[C@H]1Cc1ccc(O)cc1,-4,-3%[11.6 µM],71µM*,-24%,-25%,-14%
COC(=O)[C@]12CCCCC=C1N(Cc1ccccc1)C(=O)[C@H](CC(=O)NCC13CC4CC(CC(C4)C1)C3)C2,2,-2%,/,/,/,/
Cc1c(C(=O)O)sc2nc(SCC(=O)Nc3ccc(S(=O)(=O)NC(C)(C)C)cc3)[nH]c(=O)c12,-86*,-21%,-4%,-19%,11%,-6%
C=C1c2cccc(O)c2C(O)=C2C(=O)[C@]3(O)C(O)=C(C(N)=O)C(=O)C(N(C)C)C3C(O)C12 (stereo partly specified),/,/,/,4µM*,/,/
CCc1ccc(NC(=O)CCn2cnc3ccccc3c2=O)cc1,/,/,?,-8%[60.1 µM],?,1%
CSc1cccc(NC(=O)CN(c2ccccc2)S(=O)(=O)N(C)C)c1,/,-18%,?,-17%,10µM*,?
O=S(=O)(NCCc1csc2nc(-c3ccccc3)nn12)c1ccc(Oc2ccccc2)cc1,/,/,-8%,-10%[60.1 µM],-15%,-18%
Cc1ccc(F)c(S(=O)(=O)NC(=O)C2(C)CCN2C(=O)c2cccc3ccccc23)c1 (stereo unspecified),3,2%,/,/,/,/
S=C(NCCCN1CCOCC1)NC1CC1,-12,2%,19%,5%,-18%,12%
CCOC(=O)c1sc(N2C(=O)C(O)=C(C(=O)c3ccco3)C2c2ccco2)nc1C (stereo unspecified),-9,4%[11.6 µM],56µM*,?,?,?
SMILES,PI5P4Ka inh,WRN inhibitor,Pol iota inh,POLK inh,POLB inh,POLH inh
O=C(CSc1ncccn1)N1CCCc2ccccc21,-4,10%,113%,-6%,15%,-21%
CCCOc1ccc(OC(=O)c2c(-c3ccccc3Cl)noc2C)cc1,/,/,?,-18%[60.1 µM],7%,1%
O=C(COc1cccnc1[N+](=O)[O-])c1ccc(Cl)s1,-86*,?,11µM*,79µM*,32µM*,45µM*
O=C1NC(=O)/C(=C/c2ccco2)N1,/,/,50%,3%,/,-9%
O=C(CCCOc1ccc(Cl)cc1Cl)Nc1ccccc1C(=O)O,-1,-7%,28%,-18%,10%,-12%
COc1ccc(/C=N/NC(=O)c2ccc(Br)cc2)cc1Cn1cc(Cl)cn1,0,?,50µM*,-11%,?,?
CCc1ccc(S(=O)(=O)c2cnc(SCC(=O)Nc3ccc(OC)cc3OC)[nH]c2=O)cc1,/,/,-25%,-13%,-17%,-6%
Oc1c(N=Nc2ccccn2)ccc2ccccc12,-10,56µM*,49%,0%,-1%,-26%
CCn1c2ccccc2c2cc(NC(=O)c3ccc(=O)oc3)ccc21,-11,-6%[11.6 µM],50µM*,?,?,?
CCOc1ccc(C2=Nn3c(CC)nnc3SC2)cc1,1,-2%,?,6%,/,-7%
Cc1ccc2nc(C)cc(N/N=C/c3cccc(O)c3)c2c1,1,-8%,106%,-8%,-3%,-15%
CCOC(=O)C1(CCCc2ccccc2)CCN(S(=O)(=O)N(C)C)CC1,11,7%,27%,-5%,30%,-15%
Cc1cccc(NC(=O)CSc2nc(N)c(NC(=O)c3cccs3)c(=O)[nH]2)c1C,-2,5%,12%,-9%,-12%,0%
Cc1ccc(C(=O)Nc2nc3nc(-c4ccccc4)cc(=O)n3[nH]2)cc1,-12,-16%[11.6 µM],-2%,7%,12%,79µM*
Cn1c2ccccc2c2cc(/C=N/NC(=O)c3ccc(O)cc3O)ccc21,-62*,-19%,?,-28%,?,?
CCc1ccc(CN(C(=O)c2cc(=O)c3ccc(C)cc3o2)C2CCS(=O)(=O)C2)cc1 (stereo unspecified),/,/,-2%,3%,-3%,-12%
